Assay results reported in the supplement of paper PMC10338343.
± gives the standard deviation. In all, about 5,500 sequences were measured (“pre-steady-state target cleavage rate”: median about 0.1, highest 2% from about 0.64 on). What follows is part of a selection rich in the highest values, with near analogues and random picks from the rest.

These sequences were tested on MIWI (PIWIL1) piRISC loaded with piRNA #2 (30 nt) (assay: pre-steady-state target cleavage rate (min^-1); MIWI and MILI are mouse PIWI proteins and EfPiwi is from a freshwater sponge; tags in brackets are library labels; higher = faster piRNA-guided slicing of the target). Conditions: guide: piRNA #2 5'p-UUAGGUAACCCAGUAGAUCCAGAGGAAUUC; auxiliary factor: 500 nM mouse GTSF1.
Method: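 Cleave-'n-Seq: a library of target RNAs (target site embedded in constant flanks, ACAGCATTCCGCGTTAGTGATATCCG... 5' flank; DNA-blocked outside the site) at 0.1 nM was incubated with 1 nM active mouse MILI or MIWI piRISC (synthetic 5'-monophosphorylated piRNA guide) with or without 500 nM mouse GTSF1 at 33 °C for 1 min to 16 h. Uncleaved targets were sequenced and normalised to non-target controls, and the pooled three trials were fitted to a burst-and-steady-state model to give the pre-steady-state cleavage rate (min^-1; k3 is constrained to at most 1e-4). Sequence is the target site only; target names encode pairing extent (gX:gY) and contiguous / 1-mismatch / 2-mismatch / bulge geometry. Fits with R² ≤ 0 are excluded.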

Sequence	pre-steady-state target cleavage rate
CUUAUCCACUGCAUCUACUGGGUUACCUAA	0.314 ± 0.018
CUUAUCCUCUGGAUCUAGUGGGAUACCUAA	0.0912 ± 0.02
CUUUUCCUCUGGAUCUACGGGUUACCUAA	0.0476 ± 0.0059
GAAUUCCUCUGGAUCUACUGGGUUACCAUA	0.364 ± 0.05
CUUAACCUCUGGUUCUACUGGCUUACCUAA	0.112 ± 0.014
GAAUUCCUCACGAUCUACUGGGUUACCUAA	0.697 ± 0.051
CAUUUCCUCUGGAACUACUGGGUUACCUAA	0.612 ± 0.044
CUUUUCCUCUCGAUCUACUGGGUUACCAAA	0.64 ± 0.048
CAAUUGCUCUGGAUCUACUGGGUUACCAAA	0.429 ± 0.071
CAAUUCCUCUGGAUCUACUGGGUUACCAUA	0.518 ± 0.076
CAAUUCCUGACGAUCUACUGGGUUACCUAA	0.212 ± 0.034
CAAUUCGUCUGGAUCUACUGCGUUACCUAA	0.376 ± 0.044
CAAAUCCUCUGGAUCUACUGGGUUACCUAA	0.47 ± 0.069
CUAAUCCUCUGGAUCUACUGGGUUACGUAA	0.66 ± 0.052
CUUAAGGAGUGGAUCAACUGGGUUACGUAA	0.053 ± 0.014
CAAUUCCUCUGGAUCUACUGAGUUACCUAA	0.869 ± 0.075
CUUAUCCAUCUGGAUCUACUGGGUUACCUAA	0.508 ± 0.051
CUUAAGGUCUGGAUGUUCUGGGUUACCUAA	0.05 ± 0.018
CUUAAGGACUGGAUCAACUGGCUUACCUAA	0.0268 ± 0.022
CUAUUCCUCUGGAUCUACUGGGUUACCUAAA	0.333 ± 0.047
GAAUUCCUCUCGAUGUACUGGGUUACCUAA	0.645 ± 0.052
CUAUUCCUCUAGGAUCUACUGGGUUACCUAA	0.278 ± 0.041
CUUAACCUCUGGAUGUUCUGGGUUACCUAA	0.244 ± 0.019
CAAUUCCUCUGGAACUACUGGGUAACCUAA	0.235 ± 0.035
CAAUUCCUCUGGAACUACUCGGUUACCUAA	0.157 ± 0.022

Sequence	pre-steady-state target cleavage rate
CUAUUCCUCUGGAUCUACUGGUUACCUAA	0.104 ± 0.026
CUUAAGCUCUGGAUCUACUGGGUAACCAAA	0.0234 ± 0.0094
CUUAACCUGUGGAACUACUGGGUUACCUAA	0.177 ± 0.048
CAAUUCCUCUGGUUCUACUGGGUUUCCUAA	0.951 ± 0.36
CUUAAGGAGUGGUUCUACUGGGUUACCUUA	0.0165 ± 0.004
CUAUUCCUCUCGAUCUACUGGGUUACCUUA	0.583 ± 0.056
CUUAUCCUCUGGAUCUACUGAGUUACCUAA	0.779 ± 0.05
CAAUUCCACUGGAUCUACUGGGUUACGUAA	0.419 ± 0.081
CAAUUCCUCUGGUUCUACUGGGAUACCUAA	0.145 ± 0.038
CUUAUCCUCUCGAUCUACUGGGUUACCUAA	0.561 ± 0.04
CAAUUCCUCUGGUCUACUGGGUUACCUAA	0.369 ± 0.088
CUAUUCCUCUGGAUCUACUGGGUAACCUAA	0.231 ± 0.042
CUAUUCCUCUGCAUCUACUGGGUUACCUAA	0.463 ± 0.04
CUAUUCCUCUGGAUUCUACUGGGUUACCUAA	0.346 ± 0.047
CUUAACCUCUGGAUCUACUGGGUUACCGUAA	0.155 ± 0.019
CUAUUCCUCUGGAUCUACUGGGUUUCCUAA	0.344 ± 0.053
CUUUUCCUCAGGAUCUACUGCGUUACCUAA	0.524 ± 0.062
GAAUACCUCUGGAUCUACUGGGUAACCUAA	0.168 ± 0.035
CUUUUCCUCUGGAUCUACUGCGUAACCUAA	0.174 ± 0.032
CAAUUCCUCUGGAUCUACUGGGUUAACUAA	0.386 ± 0.098
CUUAUCCUGUGGAUCUACUGGGUUACCAAA	0.166 ± 0.038
CAAUUCCUCUGCAUCUACUGCGUUACCUAA	0.666 ± 0.058
CUUUUCCUCAGGAUCUACUGGGUUACGUAA	0.523 ± 0.067
CAUUUCCUCAGGAUCUACUGGGUUACCUAA	0.701 ± 0.054
CUUAUCCUCUCGAUCUACUGGGUUACGUAA	0.728 ± 0.046

Sequence	pre-steady-state target cleavage rate
CUAUUCCUCUGAUCUACUGGGUUACCUAA	0.395 ± 0.048
CUUAACGUCUCGAUCUACUGGGUUACCUAA	0.357 ± 0.041
GAAUUCCACUCGAUCUACUGGGUUACCUAA	0.564 ± 0.056
CUAUUCCUCUGGUUCUACUGGGUUACGUAA	0.629 ± 0.059
GAAUUCCUCUGGAUCUACUGGUGUUACCUAA	0.0068 ± 0.0031
CAAUUCCUCUGGAUCUACUGGGUUAGCCUAA	0.651 ± 0.079
GAAUUCCUCUGGUUCUACUGGGUUACCUAA	0.678 ± 0.042
GAAAUCCUCUGGAUCUACUGGGUUACGUAA	0.532 ± 0.058
GAAUUCCUCUCGAUCUACUGGGUUACCUAA	0.642 ± 0.068
GAAUUCCUGUGGAUCUACUGCGUUACCUAA	0.362 ± 0.053
GAAUUCCUCUGGAUCUAGUGGGAUACCUAA	0.0616 ± 0.011
CUUUUCCUCACGAUCUACUGGGUUACCUAA	0.635 ± 0.051
CUUAACCUCUGGAUCUUCUGGGUUUCCUAA	0.042 ± 0.0092
CAAUUCCUCUGGAUUUACUGGGUUACCUAA	0.681 ± 0.062
CUUAAGGUCUGGAUCUACUGGGUUACCAUA	0.203 ± 0.029
CUAUACCUCUGGAUCUACUGCGUUACCUAA	0.732 ± 0.066
GAAUUCCUCUGGUUCUACUGGGUUUCCUAA	0.923 ± 0.3
GAAUUCCUCUGGCUCUACUGGGUUACCUAA	0.586 ± 0.038
CUUAAGGUCUGGAUCUACUGGGUUACAUAA	0.606 ± 0.054
CUAUUCCUCUCGAUCUACUGGGUUACCUAA	0.734 ± 0.063
CUUUUCCUCUCGAUCUACUGCGUUACCUAA	0.845 ± 0.072
CUUAUCCUGACGAUCUACUGGGUUACCUAA	0.0767 ± 0.014
CUAUUCCUCUGGAACUUCUGGGUUACCUAA	0.299 ± 0.036
GAAUUCCUCUGGAUUCUACUGGGUUACCUAA	0.224 ± 0.036
